From PubChem BioAssay
HT1080-NT tox – kills 2HG-producing HT-1080-NT fibrosarcoma cells | HT-1080-NT fibrosarcoma viability, CellTiter-Glo ATP luminescence, 48 h | hit rate 1.6% among 360,000 | Potency, µM (titrated, usually from 46.1 µM), for the others: at the top dose activity, negative = less viability, actives largely listed as cytotoxic;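 note: NT is the 2HG producing partner of a matched IDH1 knockdown line; potency is the fitted concentration of half-maximal effect; 0% = DMSO-treated cells and -100% = media-only wells without cells; nearly all actives have a fitted effect of over 55% in size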
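Toxicity toward the 2HG-producing NT line was scored as %Activity, normalised to DMSO and no-cell wells, from CellTiter-Glo luminescence after 48 hours' treatment.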
DT40 TDP1 CPT – DT40-hTDP1 cell growth loss with CPT; chicken DT40 Tdp1-/-;hTDP1 cells + 20 nM CPT, ATP luminescence, 48 h; Potency, µM (top dose mostly 46.2 µM), for the others: top-dose activity change, negative = growth inhibition, most hits filed as inhibitors; hit rate 12% among 420,000; AID 686979; note: potency is the fitted concentration of half-maximal effect; nearly all actives have a fitted effect of over 55% in size
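Cell growth measured by CellTiter-Glo luminescence after a minimum 48 h, 37 C compound exposure with 20 nM CPT in Tdp1-knockout DT40 cells stably expressing hTDP1, seeded 400/well; qHTS titration format.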
HT1080 IDH1KD tx – toxicity to HT-1080 IDH1 knockdown cells (counter line) | HT-1080 IDH1 knockdown viability, ATP luminescence, 48 h | Potency, µM (titrated, usually from 46.1 µM), inactives show at the highest dose activity, negative = toxicity, usual class: cytotoxic | hit rate 2% among 360,000;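 note: potency is the fitted concentration of half-maximal effect; 0% = DMSO wells and -100% = cell-free medium wells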
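IDH1KD HT-1080 cells, 750/well, RPMI + 5% FBS; compound pinned after 2 h settling; 48 h, 37 °C; CellTiter-Glo luminescence; % activity normalised to DMSO and no-cell wells; curves fitted, classed by r2 and efficacy.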
IL1B secr inh – blocks inflammasome-driven IL-1 beta release; THP-1 LPS/ATP IL-1B secretion, AlphaLISA, 16 h; active compounds read low; activity change, % at 57.5 µM; hit rate 4.7% among 360,000; in the data active = activity change below about -50%; inconclusive = mostly about -30% to -49%
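Secreted IL-1B measured by AlphaLISA bead assay after 16 h compound exposure of THP-1 cells; compounds (final up to 57.5 uM) added 1 h before LPS (250 ng/mL) and ATP (1.25 mM) stimulation; lower signal means less secretion.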
TDP1 cell noCPT – qHTS for Inhibitors of human tyrosyl-DNA phosphodiesterase 1 (TDP1): qHTS in cells in absence of CPT | DT40 Tdp1-/- hTDP1 cells, no CPT, ATP luminescence, 48 h | Potency, µM (titrated, usually from 46.2 µM), for inactives: top-dose activity change, negative = growth inhibition, usual class: inhibitors | hit rate 15% among 420,000 | AID 686978, 2013; note: potency is the fitted concentration of half-maximal effect; nearly all actives have a fitted effect of over 55% in size
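Chicken DT40 Tdp1-/- cells stably complemented with human TDP1 were seeded at 400 cells/well with DMSO in place of 20 nM camptothecin. After compound pinning, cells grew at least 48 hr at 37 °C; viability read by CellTiter-Glo luminescence.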
The depositor's hits bear a star; u = inconclusive; x = not tested or not shown; [ ] = remark or other dose. Sampled rows, rich in hits. Any-hit rate of the full collection: about 19%. Unless noted, calls come from the whole dose curve; as a rule, active = well fitted curve in the direction sought with a large enough effect; inconclusive = small, poorly fitted or top-dose-only effect, or another doubt; inactive = no such curve, though single readings can be large; an effect the other way counts as inactive or inconclusive. Unless noted, % is set by controls: 0 for no effect and ±100 for the full control effect.

SMILES | HT1080-NT tox | DT40 TDP1 CPT | HT1080 IDH1KD tx | IL1B secr inh | TDP1 cell noCPT
O=C(COC(=O)Cc1ccccc1)NNC(=O)c1ccc([N+](=O)[O-])cc1 | -7.5% | -13.2% | -5.0% | 9.9 | 11.8%
c1ccc(CCN2CCOCC2)cc1 | x | -13.9% | x | x | -12.8%
O=C(CN1CCCCC1c1cccnc1)c1ccccc1 (configuration not stated) | x | 3.0%[9.04 µM] | x | x | -10.2%[9.04 µM]
Fc1ccc(CCNCc2ccc(Cl)c(Cl)c2)cc1 | u | u | u | -53.1* | -26.0%
CCN(CC)/[N+]([O-])=N/O | x | -9.0% | x | x | -13.0%
CCCCCc1nc2ccccc2c(=O)n1-c1ccc(C)cc1 | x | -24.9% | x | x | u
O=c1oc2ccccc2cc1-c1cn2cc(Cc3ccc(F)cc3)sc2n1 | x | 5.17µM* | x | x | 2.06µM*
O=c1[nH]c(CN2CC=C(c3ccccc3)CC2)nc2cc(C(F)(F)F)ccc12 | -6.6% | u | -1.2% | 25.4 | u
COC(=O)C1=C(c2ccc(Cl)c(C(F)(F)F)c2)C[C@@H]2CC[C@H]1N2C(=O)NCCOc1ccc(OC)cc1 | u | u | u | -63.0* | u
COC(=O)C1=C(c2ccc(S(C)(=O)=O)cc2)C[C@@H]2CC[C@H]1N2C(=O)NC1CCCCC1 | 11.3% | -17.7% | 15.2% | -4.0 | -25.2%
CC1=NN(c2ccccc2)C(=O)C1/C=C1\C(=O)NC(=O)N(c2cc(C)cc(C)c2)C1=O (configuration not stated) | 6.4% | -13.3% | 8.6% | -8.7 | u
CCc1ccccc1NC(=O)N1C[C@H]2C[C@@H](C1)c1cccc(=O)n1C2 | -4.1% | -8.2% | -4.0% | -12.0 | -10.2%
CCCCN(CC)c1c([N+](=O)[O-])cc(C(F)(F)F)cc1[N+](=O)[O-] | x | -4.5% | x | x | 18.4%
Cc1cccc(CCNCc2cc3cccc(C)c3[nH]c2=O)c1 | -14.4% | 8.2µM* | u | -28.5 | 13µM*
O=C(OCC(=O)c1ccc([N+](=O)[O-])cc1)/C(=C/c1ccc(Cl)cc1)NC(=O)c1ccccc1 | -0.7% | 16.4µM* | 7.0% | -12.0 | 23.1µM*
N#CC(c1ccc(Cl)nn1)c1c(F)cccc1Cl (configuration not stated) | -13.0% | 7.0% | -7.4% | -15.5 | u
CCn1c(N)c(C(=O)NC)sc1=S | 15.3% | 18.4µM* | 17.8% | -19.6 | 16.4µM*
CCCCc1ncc(CN2CCCC(C(=O)c3ccc(SC)cc3)C2)[nH]1 (configuration not stated) | -18.3% | u | 1.7% | 9.4 | u
CCC/C=N/O | -28.7% | 1.4% | 7.9% | 1.7 | -0.3%
C=C1C(=O)O[C@@H]2C[C@@H](C)[C@H]3C=CC(=O)[C@]3(O)C[C@@H]12 | -19.0% | 4.61µM* | -16.1% | -98.8* | 4.61µM*
Oc1cc(O)c2c(c1)OC(c1cc(O)c(O)c(O)c1)C(O)C2 (configuration not stated) | x | 3.26µM* | x | x | u
O=S(=O)(c1ccc(O)cc1)c1ccc(O)cc1 | x | 6.7% | x | 4.2 | -0.3%
O=C(CNC(=O)c1cccs1)OCC(=O)c1ccc([N+](=O)[O-])cc1 | -2.5% | 16.4µM* | 13.8% | -88.7* | u
O=C1NCN(c2ccccc2)C12CCN(C(c1cccc3ccccc13)c1nnnn1Cc1ccccc1)CC2 (configuration not stated) | u | 18.4µM* | u | u | 23.1µM*
O=C(CCC1CCCC1)c1c(O)c2ccccc2oc1=O | -1.2% | 5.17µM* | -1.2% | -10.9 | 4.11µM*
COc1ccc(CCNc2nc3ccc(Cl)cc3n3cnnc23)cc1OC | x | 18.4µM* | x | x | 16.4µM*
